Screens (PubChem BioAssay)
Compounds with a hit are over-represented: about 9.3% of the library has one in this group of screens.
Htt clearance: mutant huntingtin protein clearance; inhibition, % at 1.5 µM; HeLa Exon1htt(103Q)mCFP, aggregate imaging; zero = plate's median compound well; 47,000 tested, 0.42% active; AID 853;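 active = inhibition of aggregate fluorescence above about 70%, also judged a hit by eye on the cell image, limit read from the data, passing the limit was not always enough; inconclusive = no rule stated for this call; inactive = not judged a hit on image review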;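 also: cells exposed to compound for three days before fixation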
M1 antag: M1 muscarinic receptor (rat) antagonism; P08482; 64,000 tested, 3.4% active; B-score at 10 µM; CHO-M1 cells, Fluo-4 calcium, ACh EC80 antagonist mode; hits give low values;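 active = calcium fluorescence response, raw or row-and-column corrected B-score, differing from the plate sample mean either way at a set confidence level, mostly lower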
Target sequence (P08482 whole entry, looked up): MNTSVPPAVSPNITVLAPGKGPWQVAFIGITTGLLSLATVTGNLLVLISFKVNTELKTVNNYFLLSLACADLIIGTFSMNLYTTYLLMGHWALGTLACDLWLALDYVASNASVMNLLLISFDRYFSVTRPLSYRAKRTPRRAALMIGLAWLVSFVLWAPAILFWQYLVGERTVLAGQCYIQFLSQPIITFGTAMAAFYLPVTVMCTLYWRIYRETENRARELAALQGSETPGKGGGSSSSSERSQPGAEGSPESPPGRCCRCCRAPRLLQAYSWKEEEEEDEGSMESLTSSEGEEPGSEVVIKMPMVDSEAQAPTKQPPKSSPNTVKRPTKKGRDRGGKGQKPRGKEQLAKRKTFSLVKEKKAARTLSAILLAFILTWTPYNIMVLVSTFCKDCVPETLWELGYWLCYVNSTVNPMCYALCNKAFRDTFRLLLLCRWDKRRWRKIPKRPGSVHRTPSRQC
NADH enzymes: inhibition of NAD/NADH coupling enzymes, library profiling; coupled PK/LDH NADH assays, four targets; IC50, µM (series often up to 10 µM), inactives show at the highest dose inhibition; 65,000 tested, 0.02% active;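 active = single-dose screening hits from any of four coupled enzyme assays that gave an IC50 when retested across doses; inconclusive = no clear call, values can overlap the other calls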;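 also: the DPM-DC format reads NADH fluorescence rather than 340 nm absorbance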
Fluor 339 460: intrinsic fluorescence of library compounds, ex339/em460 – biochemical, MLSMR library, data from DPM-DC assay, artefact control, profiling panel; 65,000 tested, 5.5% active; fluorescence fold increase at 10 µM; compound autofluorescence, ex339/em460 nm, NADH buffer; hits give high values; 1 = no-compound wells, NADH background; AID 709;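 active = at 10 µM, mean starting fluorescence two-fold or more over control wells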;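 also: signal is the first read of a kinetic run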
Abs 340nm: compounds absorbing at 340 nm; AID 708; compound absorbance at 340 nm, fold over control; 65,000 tested, under 10 active; fold change at 10 µM;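 active = at 10 µM dose, initial 340 nm absorbance at least 2 fold that of control wells; inactive = change under 2 fold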;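 also: initial absorbance extrapolated from kinetic A340 decline of NADH oxidation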
M1 agonist: M1 muscarinic receptor agonism; 64,000 tested, 3% active; B-score at 10 µM; CHO-M1 cells, Fluo-4 calcium fluorescence, agonist mode; hits give high values;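 active = fluorescence rise, raw or as B-score row- and column-corrected plate score, outside the 99.7% band of its plate's samples, either direction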
M1 ag confirm: confirmation of rat M1 muscarinic receptor agonists; shares compounds with M1 agonist; fluorescence change (max-min) at 10 µM; CHO-M1 cells, Fluo-4 calcium fluorescence, agonist mode; actives lie on both sides; 1,700 tested, 19% active; AID 1488;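 active = fluorescence change differs from the solvent-only DMSO control mean at a set confidence level in both duplicate runs; inconclusive = differs from solvent-only control mean in just one of two runs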;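 also: an EC20 dose of acetylcholine follows compound addition during the same imaging run; raw fluorescence intensity difference in instrument units with no normalization to controls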
M4 ag counter: activates rat M4 receptor in counter-screen for M1 agonists. shares compounds with M1 agonist. CHO M4/Gqi5 cells, Fluo-4 calcium fluorescence, agonist mode; actives lie on both sides. fluorescence change (max-min) at 10 µM. 1,700 tested, 9% active;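 active = fluorescence change differing from the plate's solvent-only control wells at 99.7% confidence in both duplicates, whether higher or lower; inconclusive = differs from solvent controls in only one of two duplicates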
Starred values were filed as active, the others as inactive.

COc1ccc(C2C(C(=O)NCCN3CCOCC3)c3ccccc3C(=O)N2C2CCCCC2)cc1 (configuration not stated) was read as Htt clearance 32, M1 antag 0.7, NADH enzymes 0%, Fluor 339 460 1, Abs 340nm 0.99 and M1 agonist 0.21.
For CC1C2C(C)N(C)C(=O)N(C)C2N(C)C(=O)N1C (configuration not stated) the results were Htt clearance 46, M1 antag 0.0052, NADH enzymes 6%, Fluor 339 460 1.1, Abs 340nm 1 and M1 agonist -0.23.
CC(C)Cn1c(=O)c2c(nc3n2CCCN3CCc2ccccc2)n(C)c1=O was read as M1 antag 0.037, NADH enzymes 0%, Fluor 339 460 1.1, Abs 340nm 1 and M1 agonist 1.3.
For O=C(CN1CCOCC1)NCCNC(=O)CN1CCOCC1 the results were Htt clearance 61, M1 antag 1, NADH enzymes 0%, Fluor 339 460 1.1, Abs 340nm 1, M1 agonist 4.2*, M1 ag confirm inconclusive and M4 ag counter inconclusive.
Screening N#Cc1nc(COc2ccccc2)oc1N1CCOCC1 returned M1 antag 0.54, NADH enzymes 6%, Fluor 339 460 1.2, Abs 340nm 1.1 and M1 agonist -0.09.
`Nc1nnc(SCc2cccc(C(F)(F)F)c2)s1` gave Htt clearance 9, M1 antag 0.97, NADH enzymes 6%, Fluor 339 460 1.1, Abs 340nm 1, M1 agonist 1.6*, M1 ag confirm -11 and M4 ag counter inconclusive.
Cc1cc(C(=O)N2CCN(c3ncccn3)CC2)c2cc(F)ccc2n1 was read as Htt clearance 60, M1 antag -0.089, NADH enzymes 8%, Fluor 339 460 1.2, Abs 340nm 0.97 and M1 agonist -0.84.
For O=C(CSc1nc2c(c(=O)n1-c1ccc(Cl)cc1)SCC2)Nc1ccc2c(c1)OCCO2 the results were M1 antag 0.075, NADH enzymes 9%, Fluor 339 460 1.1, Abs 340nm 1.1 and M1 agonist 0.31.
Screening Cc1cccc(-c2nc(CSCC(=O)N3CCN(c4ccccn4)CC3)c(C)o2)c1 returned Htt clearance 2, M1 antag -3.7*, NADH enzymes 3%, Fluor 339 460 1.1, Abs 340nm 1, M1 agonist 3.8*, M1 ag confirm -10 and M4 ag counter inconclusive.
Cc1ccc(-n2nc(C)c3c(C)c(CCC(=O)NCc4ccccc4)c(C)nc32)cc1 was read as Htt clearance -2.
Screening Cc1cc2ccccc2c(=O)n1CC(=O)NCC(=O)N(C)C1CCCCC1 returned Htt clearance 15.
COc1ccc(NC(=O)c2[nH]c(C)c(C(C)=O)c2C)cc1Cl was read as Htt clearance 15, M1 antag -3.1*, NADH enzymes 4%, Fluor 339 460 1.1, Abs 340nm 1.1, M1 agonist 5.5*, M1 ag confirm -2.4 and M4 ag counter -16.
Screening CCN(C(=O)CN1CCN(c2ccc(OC)cc2)CC1)c1c(N)n(Cc2ccccc2)c(=O)[nH]c1=O returned Htt clearance 7, M1 antag 1.4, NADH enzymes 4%, Fluor 339 460 1.1, Abs 340nm 1 and M1 agonist 0.32.
Cc1ccc(OCc2nnc(SCc3nc4ccccc4[nH]3)n2Cc2ccco2)cc1 was read as Htt clearance 22, M1 antag -2.2, NADH enzymes 2%, Fluor 339 460 1.1, Abs 340nm 0.97, M1 agonist 5.5*, M1 ag confirm inconclusive and M4 ag counter -55.
For CCOC(=O)COn1c(=O)c(-c2cccs2)[n+]([O-])c2ccccc21 the results were M1 antag -0.076, NADH enzymes 4%, Fluor 339 460 1.6, Abs 340nm 1.1, M1 agonist 88*, M1 ag confirm 800* and M4 ag counter inconclusive.
